The text below walks through data of PubChem BioAssay (NCATS).

Records with an inconclusive call do not appear. The source made the active and inactive calls. The call rests on the fitted dose curve; in most records, active means well fitted inhibition curve with a large enough effect; inconclusive means small, poorly fitted or top-dose-only effect; inactive means flat fitted curve, though single readings scatter.
Potency means the concentration at half of the fitted maximal effect.

For one assay, the system named is CP215. Put plainly: qHTS profiling for inhibitors of Plasmodium falciparum proliferation (AID 504749). Further: nearly all actives have a fitted effect of over 60% in size.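 On activity, negative = inhibition: 0% = DMSO vehicle and full inhibition = artemisinin control.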 To be noted: P. falciparum in erythrocytes, SYBR Green DNA, 72 h; series mostly up to 12.8 µM; activity, negative = inhibition: at the top concentration. In a few lines: (§1)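 Readout was DNA-dye fluorescence from lysed cultures, ex 485/em 535 nm. Parasitized red cells had grown 72 h with compound; data scaled between 0.29 uM artemisinin and DMSO wells and corrected using vehicle-only plates.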
(Quantitative high-throughput screening tests each substance at several concentrations.)
Turning to `COc1cc(N[C@@H](C)CCCN)c2ncccc2c1`, the Potency is 3.61 µM (active).
Turning to `O=C(OC[C@@H](O)CO)c1ccccc1Nc1ccnc2cc(Cl)ccc12`, the “activity, negative = inhibition” value is -0.744% (inactive).
Same read-out and setting: the same measure for `CO[C@]1(NC(=O)[C@H](C(=O)O)c2ccc(O)cc2)C(=O)N2C(C(=O)O)=C(CSc3nnnn3C)CO[C@H]21`: 1.03% (inactive); for `COc1ccc2c(c1)N(C[C@@H](C)CN(C)C)c1ccccc1S2`: -2.88% (inactive).
The same measure, in the same setting: the same measure for `CCC(=O)[C@@]1(C)[C@H](C)C[C@@H]2[C@@H]3CCC4=CC(=O)C=C[C@@]4(C)[C@H]3[C@H](O)C[C@]21C`: 2.52% (inactive); for `CCC(C)(C)C(=O)O[C@@H]1C[C@H](C)C=C2C=C[C@H](C)[C@@H](CC[C@H]3C[C@@H](O)CC(=O)O3)[C@H]21`: 2.3% (inactive).
For the compound `CCN(CC)[C@@H](C)CN1c2ccccc2Sc2ccccc21`, the “activity, negative = inhibition” value is -21% (inactive).
Still for that read-out and setting: the same measure for `CC=C(/C(=C/C)c1ccc(O)cc1)c1ccc(O)cc1`: -6.24% (inactive); for `CC1(C)S[C@@H]2[C@H](NC(=O)[C@@H](N)c3ccccc3)C(=O)N2[C@H]1C(=O)O[C@H]1OC(=O)c2ccccc21`: 7.23% (inactive).

A further assay has as its system CP217. The assay is described as above. Particulars: P. falciparum in erythrocytes, SYBR Green DNA, 72 h; series mostly up to 12.8 µM; activity, negative = inhibition: at the top concentration. In short, it runs like this:
as §1
Turning to `CCO[C@H]1O[C@@H]([C@H](COCc2ccccc2)OCc2ccccc2)[C@@H](OCc2ccccc2)[C@H]1O`, the “activity, negative = inhibition” value was -14.5% (inactive).
On to `COc1cc(N[C@@H](C)CCCN)c2ncccc2c1`, for which the Potency is 1.12 µM (active).
Still for that read-out and setting: the same measure for `C=Cc1c(C)c2cc3nc(cc4[nH]c(cc5nc(cc1[nH]2)C(C)=C5CCC(=O)O)c(CCC(=O)OC)c4C)[C@@]1(C)C3=CC=C(C(=O)OC)[C@H]1C(=O)OC` (tested in a mixture with another compound): 10 µM (active).
Take `O=C(OC[C@@H](O)CO)c1ccccc1Nc1ccnc2cc(Cl)ccc12`: the “activity, negative = inhibition” value was -6.99% (inactive).
As to `CO[C@]1(NC(=O)[C@H](C(=O)O)c2ccc(O)cc2)C(=O)N2C(C(=O)O)=C(CSc3nnnn3C)CO[C@H]21`, the “activity, negative = inhibition” value is 8.56% (inactive).
In the case of `COc1ccc2c(c1)N(C[C@@H](C)CN(C)C)c1ccccc1S2`, the “activity, negative = inhibition” value is -16% (inactive).
Same read-out and setting: the same measure for `CCC(=O)[C@@]1(C)[C@H](C)C[C@@H]2[C@@H]3CCC4=CC(=O)C=C[C@@]4(C)[C@H]3[C@H](O)C[C@]21C`: 0.26% (inactive); for `CCC(C)(C)C(=O)O[C@@H]1C[C@H](C)C=C2C=C[C@H](C)[C@@H](CC[C@H]3C[C@@H](O)CC(=O)O3)[C@H]21`: -14.4% (inactive).
On to `COC(=O)[C@@H]1[C@@H]2C[C@H]3c4[nH]c5cc(OC)ccc5c4CCN3C[C@@H]2C[C@H](OC(=O)/C=C\c2cc(OC)c(OC)c(OC)c2)[C@H]1OC`, for which the Potency was 3.55 µM (active).
As for `CC=C(/C(=C/C)c1ccc(O)cc1)c1ccc(O)cc1`, the “activity, negative = inhibition” value is 5.96% (inactive).
Consider `CC1(C)S[C@@H]2[C@H](NC(=O)[C@@H](N)c3ccccc3)C(=O)N2[C@H]1C(=O)O[C@H]1OC(=O)c2ccccc21`, for which the “activity, negative = inhibition” value was 6.84% (inactive).

The subject of another assay is CP237. The assay is described as above. Particulars: P. falciparum in erythrocytes, SYBR Green DNA, 72 h; series mostly up to 12.8 µM; activity, negative = inhibition: at the top concentration. In short, it runs like this: as §1
As to `CCO[C@H]1O[C@@H]([C@H](COCc2ccccc2)OCc2ccccc2)[C@@H](OCc2ccccc2)[C@H]1O`, the “activity, negative = inhibition” value is -5.34% (inactive).
As for `COc1cc(N[C@@H](C)CCCN)c2ncccc2c1`, the Potency was 2.51 µM (active).
Still for that read-out and setting: the same measure for `C=Cc1c(C)c2cc3nc(cc4[nH]c(cc5nc(cc1[nH]2)C(C)=C5CCC(=O)O)c(CCC(=O)OC)c4C)[C@@]1(C)C3=CC=C(C(=O)OC)[C@H]1C(=O)OC` (tested in a mixture with another compound): 5.01 µM (active).
On to `O=C(OC[C@@H](O)CO)c1ccccc1Nc1ccnc2cc(Cl)ccc12`, for which the “activity, negative = inhibition” value was -15.3% (inactive).
The same measure, in the same setting: the same measure for `CO[C@]1(NC(=O)[C@H](C(=O)O)c2ccc(O)cc2)C(=O)N2C(C(=O)O)=C(CSc3nnnn3C)CO[C@H]21`: 1.54% (inactive).
On to `CCC(=O)[C@@]1(C)[C@H](C)C[C@@H]2[C@@H]3CCC4=CC(=O)C=C[C@@]4(C)[C@H]3[C@H](O)C[C@]21C`, for which the Potency is 3.55 µM (active).
On to `CCC(C)(C)C(=O)O[C@@H]1C[C@H](C)C=C2C=C[C@H](C)[C@@H](CC[C@H]3C[C@@H](O)CC(=O)O3)[C@H]21`, for which the “activity, negative = inhibition” value was -3.62% (inactive).
Consider `CC=C(/C(=C/C)c1ccc(O)cc1)c1ccc(O)cc1`, for which the “activity, negative = inhibition” value was -9.3% (inactive).
In the case of `CC1(C)S[C@@H]2[C@H](NC(=O)[C@@H](N)c3ccccc3)C(=O)N2[C@H]1C(=O)O[C@H]1OC(=O)c2ccccc21`, the “activity, negative = inhibition” value was -5.62% (inactive).

The next assay has as its system CP238. Described as above. Particulars: P. falciparum in erythrocytes, SYBR Green DNA, 72 h; series mostly up to 12.8 µM; activity, negative = inhibition: at the top concentration. In a few lines:
as §1
Take `CCO[C@H]1O[C@@H]([C@H](COCc2ccccc2)OCc2ccccc2)[C@@H](OCc2ccccc2)[C@H]1O`: the “activity, negative = inhibition” value was -5.47% (inactive).
As for `COc1cc(N[C@@H](C)CCCN)c2ncccc2c1`, the Potency is 2.24 µM (active).
Still for that read-out and setting: the same measure for `C=Cc1c(C)c2cc3nc(cc4[nH]c(cc5nc(cc1[nH]2)C(C)=C5CCC(=O)O)c(CCC(=O)OC)c4C)[C@@]1(C)C3=CC=C(C(=O)OC)[C@H]1C(=O)OC` (tested in a mixture with another compound): 11.2 µM (active).
In the case of `O=C(OC[C@@H](O)CO)c1ccccc1Nc1ccnc2cc(Cl)ccc12`, the “activity, negative = inhibition” value was -3.18% (inactive).
Same read-out and setting: the same measure for `CO[C@]1(NC(=O)[C@H](C(=O)O)c2ccc(O)cc2)C(=O)N2C(C(=O)O)=C(CSc3nnnn3C)CO[C@H]21`: 0.119% (inactive); for `COc1ccc2c(c1)N(C[C@@H](C)CN(C)C)c1ccccc1S2`: -13.2% (inactive).
For the compound `CCC(=O)[C@@]1(C)[C@H](C)C[C@@H]2[C@@H]3CCC4=CC(=O)C=C[C@@]4(C)[C@H]3[C@H](O)C[C@]21C`, the “activity, negative = inhibition” value is 9.27% (inactive).
As for `CCC(C)(C)C(=O)O[C@@H]1C[C@H](C)C=C2C=C[C@H](C)[C@@H](CC[C@H]3C[C@@H](O)CC(=O)O3)[C@H]21`, the “activity, negative = inhibition” value was -5.48% (inactive).
For `CCN(CC)[C@@H](C)CN1c2ccccc2Sc2ccccc21`, the “activity, negative = inhibition” value was -20.7% (inactive).
In the case of `CC=C(/C(=C/C)c1ccc(O)cc1)c1ccc(O)cc1`, the “activity, negative = inhibition” value was 8.95% (inactive).
For `CC1(C)S[C@@H]2[C@H](NC(=O)[C@@H](N)c3ccccc3)C(=O)N2[C@H]1C(=O)O[C@H]1OC(=O)c2ccccc21`, the “activity, negative = inhibition” value is 8.48% (inactive).
